Most compounds without a hit are left out; they make up all but 4.2% or so of the library.
RecA splice inh: inhibitors of M. tuberculosis RecA intein splicing; P9WHJ3; cell-free RecA intein splicing, fluorescence; inhibition, % (concentration not given with the values); 0.75% of 290,000 active; in the data active = inhibition above about 30%
GDH-TPI counter-1: GDH-TPI coupled enzyme inhibition counter-screen; 1.2% of 360,000 active; inhibition, % at 4.8 µM; GDH-TPI coupled enzyme counterscreen, NADH absorbance
FBA Mtb inh: inhibits M. tuberculosis FBA enzyme; P9WQA3; purified M. tuberculosis FBA, fluorescence read-out; inhibition, % at 1 µM; 2.3% of 360,000 active; AID 588726; in the data active = inhibition above about 27%
Target sequence (P9WQA3 whole entry, looked up): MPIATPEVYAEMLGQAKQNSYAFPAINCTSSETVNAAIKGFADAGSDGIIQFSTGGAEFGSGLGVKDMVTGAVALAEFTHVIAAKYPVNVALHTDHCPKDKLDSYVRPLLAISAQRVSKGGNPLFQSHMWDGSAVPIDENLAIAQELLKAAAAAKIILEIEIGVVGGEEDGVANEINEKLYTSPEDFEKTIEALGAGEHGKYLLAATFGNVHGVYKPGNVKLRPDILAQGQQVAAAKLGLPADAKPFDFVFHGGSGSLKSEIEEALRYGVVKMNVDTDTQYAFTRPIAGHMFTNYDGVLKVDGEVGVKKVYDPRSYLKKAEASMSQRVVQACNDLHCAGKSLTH
CCHF vOTU inh: blocks the CCHF virus ovarian tumor domain protease; 0.55% of 370,000 active; inhibition, % at 11.5 µM; CCHFV vOTU protease, Pep-AMC fluorescence
Mtb FBA confirm: confirmation of M. tuberculosis fructose-bisphosphate aldolase inhibitors | 78% of 5,600 active | inhibition, % at 1 µM | purified M. tuberculosis FBA, fluorescence read-out | AID 651616 | shares compounds with FBA Mtb inh; in the data active = inhibition above about 27%
GDH-TPI counter-2: GDH-TPI inhibition counter-screen for FBA inhibitors | shares compounds with FBA Mtb inh | GDH-TPI coupled enzyme counterscreen, fluorescence | inhibition, % at 1 µM | 81% of 5,600 active | AID 652141; in the data active = inhibition above about 10%
Each line names hits and unclear results; the compound was inactive in the other large screens (follow-up assays come after a bar, where shown). Rule as the data show it, unless noted: active = inhibition above about 30%; inactive = the rest.

CCC(C)Sc1ccc([C@@H]2[C@H]3C(=O)N(CC)C(=O)[C@H]3[C@]3(C(=O)OC)CCCCN23)cc1 (stereo not given in full)	none (no result: RecA splice inh)
O=c1[nH]c(=O)c2cc3ccccc3nc2[nH]1	FBA Mtb inh 75.2 (no result: RecA splice inh) | Mtb FBA confirm 47.4 | GDH-TPI counter-2 45.1
COc1ccc2cc(C(=O)C3CCCN(C(=O)C4=NN(C)C(=O)CC4)C3)ccc2c1 (stereo not given)	FBA Mtb inh 63 | Mtb FBA confirm 85 | GDH-TPI counter-2 52
COc1cccc(-c2nn(C)c3sc(C(=O)NCCCN(C)Cc4ccccc4)cc23)c1	FBA Mtb inh 42.8 | Mtb FBA confirm 111.5 | GDH-TPI counter-2 102.7
CC1(C)Cc2c(cnn2-c2ccccc2)C(NC(=O)CCN2CCCC2=O)C1 (stereo not given)	none
O=C(CCN1C(=O)c2cccc3cccc(c23)C1=O)NC1CCS(=O)(=O)C1 (stereo not given)	FBA Mtb inh 39 | Mtb FBA confirm active | GDH-TPI counter-2 active
Cc1cc(NC(=O)c2cc(-c3ccc(C)s3)nc3ccccc23)no1	FBA Mtb inh 29 | Mtb FBA confirm active | GDH-TPI counter-2 180
CCC(C)NC(=O)c1cc2c(=O)n3cccc(C)c3nc2s1 (stereo not given)	FBA Mtb inh 104 | Mtb FBA confirm 171 | GDH-TPI counter-2 147
COCCNC(=O)c1cn(CCOC)c(=O)c2c1c1ccccc1n2C	FBA Mtb inh 27.4 | Mtb FBA confirm 133.6 | GDH-TPI counter-2 104.1
CC(C)Oc1ccc2c3c(c(=O)oc2c1)CCC3	FBA Mtb inh 76.2 | Mtb FBA confirm 86.0 | GDH-TPI counter-2 72.4
CCOc1ccc2oc(C(=O)OCC(=O)NC3CCCCC3)c(C)c2c1	none (no result: RecA splice inh)
Cc1cccc(C)c1NC(=O)CNC(=O)Cn1nc(C)c(C)c(C#N)c1=O	none
Cc1ccc(N2CC(=O)N(NC(=O)c3sc4nc(C)cc(C)c4c3N)CC2=O)cc1	FBA Mtb inh 48 | Mtb FBA confirm 59 | GDH-TPI counter-2 47
Cc1ccc2[nH]c3c(N4CCOCC4)ncnc3c2c1	FBA Mtb inh 82 | Mtb FBA confirm 178 | GDH-TPI counter-2 145
CCC1CCCN1Cn1cnc2c([nH]c3ccc(OC)cc32)c1=O (stereo not given)	FBA Mtb inh 53.7 | Mtb FBA confirm 94.3 | GDH-TPI counter-2 74.0
CCOc1ccc(C(=O)Nc2ccc3c(c2)OCCO3)cc1OC	none
Cc1ccc(-n2c(O)c(C=Nc3cc(C)on3)c3ccccc3c2=O)c(C)c1	FBA Mtb inh 47 | Mtb FBA confirm active | GDH-TPI counter-2 active
CCOc1cc(-c2nc3c(C)cccn3c2NCC2CCCO2)ccc1O (stereo not given)	FBA Mtb inh 84 | Mtb FBA confirm 131 | GDH-TPI counter-2 108
C=CCN1[C@H](CO)[C@H](c2ccccc2)[C@@H]1C#N	none (no result: RecA splice inh, GDH-TPI counter-1, FBA Mtb inh)
COc1ccc(-c2cc(C(F)(F)F)n3nc(C(=O)NCCCn4ccnc4)cc3n2)cc1	FBA Mtb inh 48 | Mtb FBA confirm inactive | GDH-TPI counter-2 inactive
S=C(NCc1ccccc1)Nc1ccncc1	none
COc1ccc([C@H]2C[C@@H](O)[C@H](n3cc(COC(=O)c4ccccc4)nn3)CN2CC2CCCCC2)cc1	none (no result: RecA splice inh)
C=CCn1c(N)c(C(=O)N2CCOCC2)sc1=S	none
CC(=O)N(c1ccc(Cl)cc1)c1cn(C(C)=O)c2ccccc12	none
CCOc1ccc(S(=O)(=O)N(C)CC(=O)NC2CC2)cc1	none
O=C(O)CCc1nn2c3ccccc3n(Cc3ccccc3)c2nc1=O	FBA Mtb inh 36 | Mtb FBA confirm inactive | GDH-TPI counter-2 inactive
COc1ccc2c(Cl)c(C(=O)N/N=C/c3c(C)[nH]c4ccccc34)sc2c1	none
O=C(c1ccc2ccccc2c1)C1CCCN(C(=O)c2cccnc2)C1 (stereo not given)	none
CC(=O)Nc1ccc(CN2C(=O)C(Cc3ccccc3)ON=C2c2ncccc2C)cc1 (stereo not given)	none (no result: RecA splice inh)
COc1ccc(OC)c(Nc2nc(N)c([N+](=O)[O-])c(N3CCOCC3)n2)c1	none
CC(C)c1nc(N2CCN(C(=O)c3ccco3)CC2)c(C#N)c2c1COC(C)(C)C2	FBA Mtb inh 37 | Mtb FBA confirm active | GDH-TPI counter-2 active
CC(C)NC(=O)N(C)C[C@H]1OCCCC[C@@H](C)Oc2ccc(NC(=O)C3CCCCC3)cc2C(=O)N([C@H](C)CO)C[C@@H]1C	none (no result: RecA splice inh)
COc1ccc2[nH]c3c(N4CCN(Cc5ccc6c(c5)OCO6)CC4)ncnc3c2c1	FBA Mtb inh 35 | Mtb FBA confirm 79 | GDH-TPI counter-2 53
Cc1c(OC(C)C(=O)NCc2ccncc2)ccc2c3c(c(=O)oc12)CCC3 (stereo not given)	FBA Mtb inh 73 | Mtb FBA confirm 83 | GDH-TPI counter-2 53
O=C(O)COc1ccc(-c2nc(-c3ccccc3)c(-c3ccccc3)[nH]2)cc1	FBA Mtb inh 98 | Mtb FBA confirm 86 | GDH-TPI counter-2 73
COc1ccc(COc2cc(-c3cccc(OC)c3)nc3ccc(NC(=O)c4ccc(C)cc4)cc23)cc1	none
COc1cc(/C=C2\SC(=S)NC2=O)ccc1OS(=O)(=O)c1ccccc1	none (no result: GDH-TPI counter-1, FBA Mtb inh, CCHF vOTU inh)
CN(Cc1ccccc1F)C(=O)C1CCC(CNS(=O)(=O)c2cccc3cccnc23)CC1 (stereo not given)	none (no result: RecA splice inh, GDH-TPI counter-1, FBA Mtb inh)
CCOc1ccc2[nH]c3c(NCC(C)C)ncnc3c2c1	FBA Mtb inh 77 (no result: CCHF vOTU inh) | Mtb FBA confirm 126 | GDH-TPI counter-2 110
CN(N=Cc1ccccc1)C(=S)Nc1ccccc1	none (no result: RecA splice inh)
CCOc1ccccc1C(=O)Nc1cc(C)ccc1NC(=O)c1ccco1	none
CCn1nnc(NC(=O)c2cccc(-c3cc4ccccc4oc3=O)c2)n1	FBA Mtb inh 48.5 | Mtb FBA confirm 153.4 | GDH-TPI counter-2 118.5
O=C(O)C(=O)/C(=C\c1cccc(Cl)c1)c1ccc2ccccc2n1	FBA Mtb inh 79 | Mtb FBA confirm active | GDH-TPI counter-2 active
O=C(CCn1c(=S)oc2ccccc21)N1CCCCC1	none
CCN(CC)C1Oc2cc3c(cc2C(c2cc(OC)c(OC)c(OC)c2)C1C)OCO3 (stereo not given)	none (no result: RecA splice inh)
CC(C)C1NC(C(=O)O)Cc2c1[nH]c1ccccc21 (stereo not given)	FBA Mtb inh 44.7 | Mtb FBA confirm 163.5 | GDH-TPI counter-2 141.5
O=C(NC(=S)Nc1cccc(O)c1)C1CCCCC1	none (no result: RecA splice inh)
COC(=O)[C@@]1(Cc2ccccc2)[C@H]2C(=O)N(C)C(=O)[C@H]2[C@H]2CN=C(SCc3ccc(Cl)cc3)N21	none (no result: RecA splice inh)
CCCc1cc(=O)oc2cc(C)cc(OC(C)C(=O)NCc3cccnc3)c12 (stereo not given)	FBA Mtb inh 70 | Mtb FBA confirm inactive | GDH-TPI counter-2 inactive
COc1cccc(-c2c(C(=O)N/N=C/c3ccsc3)nnn2-c2nonc2N)c1	none
Cc1ccc(CNC(=O)C2(C)CCN2C(=O)Cc2ccc(C(C)(C)C)cc2)cc1 (stereo not given)	none (no result: RecA splice inh)
Cc1ccc(-c2nnc(-c3cc(C)on3)o2)cc1	none
CCN(Cc1ccc(OC)c(F)c1)C(=O)C1CCCO1 (stereo not given)	none
COc1cc(-c2nc3ccccn3c2NCC2CCCO2)ccc1O (stereo not given)	none
CNC(=O)c1cn2c3c(ccc(Cl)c3c1=O)OC(C)C2 (stereo not given)	FBA Mtb inh 37 (no result: RecA splice inh) | Mtb FBA confirm inactive | GDH-TPI counter-2 inactive
CCC(C)Sc1ccc(-c2nc3ccc(C)cn3c2NCc2ccccc2)cc1 (stereo not given)	FBA Mtb inh 38 (no result: RecA splice inh) | Mtb FBA confirm 94 | GDH-TPI counter-2 75
CC(=O)N(C(C)=O)c1ncc2c([nH]c3ccccc32)c1C#N	FBA Mtb inh 38 (no result: RecA splice inh) | Mtb FBA confirm active | GDH-TPI counter-2 189
CC(C)N(Cc1cn(Cc2ccccc2)nn1)S(=O)(=O)c1ccc(F)cc1Br	none (no result: RecA splice inh, GDH-TPI counter-1, FBA Mtb inh)

Bioassay records (PubChem)
